Holding throughout (settings): mRNA level, 48 h; actives raise or lower the signal
Read-out in assay [1]: Bcl-2 (BAX) gene, BAX (gene 581)
Put plainly: LTEA_HepaRG_BAX: Life Technologies and Expression Analysis (LTEA) Assay for Bcl-2 (BAX) gene using HepaRG (AID 2283470). Summed up: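 Differentiated HepaRG cells exposed 48 h in serum-free induction medium, eight half-log concentrations from 100 uM, in duplicate, 0.5% DMSO vehicle. BAX mRNA by TaqMan qRT-PCR, normalised to ACTB, GAPDH and POLR2A.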

Read-out in assay [2]: adenosine kinase (ADK) gene, ADK (gene 132)
The assay is described as follows: LTEA_HepaRG_ADK: Life Technologies and Expression Analysis (LTEA) Assay for adenosine kinase (ADK) gene using HepaRG (AID 2283471). Summed up: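 Read-out is ADK transcript level measured by qRT-PCR and normalised to three housekeeping genes. Cells are human HepaRG, dosed for 48 h at up to 100 uM in 0.5% DMSO. Gain or loss of signal is fitted against DMSO controls.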

Read-out in assay [3]: Alpha-fetoprotein (AFP) gene, AFP (gene 174)
Put plainly: LTEA_HepaRG_AFP: Life Technologies and Expression Analysis (LTEA) Assay for Alpha-fetoprotein (AFP) gene using HepaRG (AID 2283472). In short, it runs like this: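 Differentiated human HepaRG cells exposed 48 h in serum-free induction medium, 8-point half-log series from 100 uM in 0.5% DMSO, duplicate. AFP mRNA by qRT-PCR, normalized to ACTB, GAPDH, POLR2A; bidirectional fit vs DMSO.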

Read-out in the next assay: BCL2L11 (gene 10018)
Put plainly: LTEA_HepaRG_BCL2L11: Life Technologies and Expression Analysis (LTEA) Assay for Bcl-2 (BCL2L11) gene using HepaRG (AID 2283473). In short, it runs like this:
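Human hepatic HepaRG cultures are treated 48 h with test chemicals (maximum 100 uM, 0.5% DMSO vehicle). Expression of BCL2L11 is measured by qRT-PCR against ACTB, GAPDH and POLR2A, with activity in either direction scored relative to vehicle.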

Read-out in assay [4]: Apolipoprotein A-V (APOA5) gene, APOA5 (gene 116519)
The assay is described as follows: LTEA_HepaRG_APOA5: Life Technologies and Expression Analysis (LTEA) Assay for Apolipoprotein A-V (APOA5) gene using HepaRG (AID 2283474). In short, it runs like this:
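Concentration-response of APOA5 expression in HepaRG: eight half-log doses to 100 uM, 48 h, qRT-PCR normalized to ACTB/GAPDH/POLR2A, bidirectional fitting with 0.5% DMSO as baseline.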

Read-out in assay [5]: Apoptosis regulator Bcl-2 (Homo sapiens) (UniProt P10415)
The assay is described as follows: LTEA_HepaRG_BCL2: Life Technologies and Expression Analysis (LTEA) Assay for Bcl-2 gene using HepaRG (AID 2283475). Summed up: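 Differentiated human HepaRG cells in serum-free induction medium exposed 48 h, in duplicate, to 8-point half-log series from 100 uM in 0.5% DMSO. BCL2 mRNA by qRT-PCR (TaqMan/Fluidigm), normalized to ACTB, GAPDH, POLR2A; bidirectional fit against DMSO.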

Read-out in assay [6]: Bcl-2 (BID) gene, BID (gene 637)
The assay is described as follows: LTEA_HepaRG_BID: Life Technologies and Expression Analysis (LTEA) Assay for Bcl-2 (BID) gene using HepaRG (AID 2283476). Summed up:
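Gene expression by qRT-PCR in HepaRG cells after 48 h exposure, duplicate wells, eight half-log concentrations topping at 100 uM in 0.5% DMSO. Normalized to ACTB, GAPDH, POLR2A; bidirectional fitting relative to DMSO.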

Read-out in a further assay: Caspase-3 (Homo sapiens) (UniProt P42574)
Put plainly: LTEA_HepaRG_CASP3: Life Technologies and Expression Analysis (LTEA) Assay for cysteine-aspartic acid protease (CASP3) using HepaRG (AID 2283477). Summed up:
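Transcript-level assay: CASP3 mRNA in human HepaRG after 48 h treatment, eight half-log concentrations from 100 uM in 0.5% DMSO, quantified by qRT-PCR.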

Read-out in assay [7]: Cytochrome P450 (CYP24A1), CYP24A1 (gene 1591)
Put plainly: LTEA_HepaRG_CYP24A1: Life Technologies and Expression Analysis (LTEA) Assay for Cytochrome P450 (CYP24A1) using HepaRG (AID 2283478). Summed up:
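Gene expression of CYP24A1 by TaqMan qRT-PCR in HepaRG after 48 h treatment, highest concentration 100 uM; activity fitted in both directions relative to DMSO vehicle.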

Read-out in assay [8]: Cytochrome P450 (CYP1A2), CYP1A2 (gene 1544)
Put plainly: LTEA_HepaRG_CYP1A2: Life Technologies and Expression Analysis (LTEA) Assay for Cytochrome P450 (CYP1A2) using HepaRG (AID 2283479). In short, it runs like this:
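In duplicate wells, HepaRG cultures maintained in 0.5% DMSO were treated 48 h across an 8-point, half-log series topping at 100 uM; phenobarbital (1 mM) served as induction control. Expression was read by qRT-PCR.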

Active and inactive are the calls of the source. Rule for the calls: active = hit-call score of the fitted dose curve at least 0.9, where 1 is the maximum; inactive = score below 0.9.

Chain of Caspase-3 (Homo sapiens) (P42574 whole entry, looked up): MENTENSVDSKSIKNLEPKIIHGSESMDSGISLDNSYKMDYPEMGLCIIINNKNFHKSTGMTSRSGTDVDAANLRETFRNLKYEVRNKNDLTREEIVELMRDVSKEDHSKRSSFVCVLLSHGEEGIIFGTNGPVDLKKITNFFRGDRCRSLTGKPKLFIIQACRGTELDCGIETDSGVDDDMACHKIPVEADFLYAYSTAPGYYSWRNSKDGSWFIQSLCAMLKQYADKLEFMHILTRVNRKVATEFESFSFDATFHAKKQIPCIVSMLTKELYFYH
Chain of Apoptosis regulator Bcl-2 (Homo sapiens) (P10415 whole entry, looked up): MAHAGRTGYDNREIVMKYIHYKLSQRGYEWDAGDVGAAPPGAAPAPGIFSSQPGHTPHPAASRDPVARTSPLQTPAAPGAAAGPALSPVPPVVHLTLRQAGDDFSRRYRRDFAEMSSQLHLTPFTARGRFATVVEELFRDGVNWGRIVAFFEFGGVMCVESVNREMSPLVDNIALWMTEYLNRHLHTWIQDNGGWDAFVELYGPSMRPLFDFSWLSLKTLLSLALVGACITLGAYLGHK

For `Clc1cccc(C(Cl)(Cl)Cl)n1`, the outcome (in assay [1]; in [2]; in assay [3]; in the assay with BCL2L11 (gene 10018); in assay [4]; in assay [5]) was inactive. Further, the compound was classed as inactive (in [6]; in the assay with Caspase-3 (Homo sapiens); in [7]).

For the compound `COC(=O)NC(=S)Nc1ccccc1NC(=S)NC(=O)OC`, the outcome (in assay [1]; in assay [2]; in assay [3]; with BCL2L11 (gene 10018); in assay [4]; in [5]) was inactive. Besides, the compound was classed as inactive (in assay [6]; in the assay with Caspase-3 (Homo sapiens); in assay [7]).

`COc1cc(Cl)c(OC)cc1Cl`: the call (in assay [1]; in [2]; in assay [3]; in the assay with BCL2L11 (gene 10018); in assay [4]; in assay [5]) was inactive. Moreover, the compound was called inactive (in assay [6]; with Caspase-3 (Homo sapiens)).

As to `CC(C)Oc1cccc(NC(=O)c2ccccc2C(F)(F)F)c1`, the result (in [1]; in assay [2]; in assay [3]; in the assay with BCL2L11 (gene 10018); in [4]; in [5]) was inactive. Besides, the compound was called inactive (in assay [6]; with Caspase-3 (Homo sapiens); in [7]).

By AC50 is commonly meant the midpoint of the concentration-response curve, whichever way the signal moves. As for `Cn1c(-c2ccccc2)cc(-c2ccccc2)[n+]1C`, the outcome (in assay [1]; with BCL2L11 (gene 10018); in [7]) was inactive. In addition, the AC50 in assay [2] is 82.1 µM (active); in assay [3], 39.5 µM (active); in [4], 63.8 µM (active); in [5], 13.3 µM (active); in assay [6] it was 80 µM (active); with Caspase-3 (Homo sapiens) it was 50 µM (active). For the same compound, the concentration at half-maximal activity (AC50) in [8] is 13.2 µM (active).

`CC(C)=CC1C(C(=O)OCc2coc(Cc3ccccc3)c2)C1(C)C` (configuration not stated): the call (in [1]; in assay [2]; in assay [3]; with BCL2L11 (gene 10018); in [4]; in assay [5]) was inactive. In addition, the outcome (in assay [6]; in the assay with Caspase-3 (Homo sapiens); in assay [7]; in assay [8]) was inactive.

As to `C=CCOC(=O)C(C)(C)OC(=O)c1cc(-n2c(=O)cc(C(F)(F)F)n(C)c2=O)ccc1Cl`, the call (in [1]; in assay [2]; in assay [3]; with BCL2L11 (gene 10018); in [4]; in assay [5]) was inactive. The result (in assay [6]; with Caspase-3 (Homo sapiens); in [7]) was inactive.

Take `O=C1C2CC=CCC2C(=O)N1SC(Cl)(Cl)Cl` (configuration not stated): the compound was classed as inactive (in assay [1]; in assay [2]; in assay [3]; with BCL2L11 (gene 10018); in [4]; in assay [5]). Moreover, the compound was called inactive (in [6]; with Caspase-3 (Homo sapiens); in assay [7]).

Take `COC(=O)NS(=O)(=O)c1ccc(N)cc1`: the call (in [1]; in [2]; in [3]; with BCL2L11 (gene 10018); in assay [4]; in assay [5]) was inactive. For the same compound, the call (in assay [6]; with Caspase-3 (Homo sapiens); in assay [7]; in [8]) was inactive.

Consider `CS(=O)(=O)c1cc(C(F)(F)F)ccc1C(=O)c1cnoc1C1CC1`, for which the compound was classed as inactive (in assay [1]; in assay [2]; in assay [3]; in the assay with BCL2L11 (gene 10018); in assay [4]; in assay [5]). Besides, the result (in the assay with Caspase-3 (Homo sapiens); in [7]) was inactive.

Take `CNC(=O)Oc1cccc2ccccc12`: the outcome (in assay [1]; in assay [2]; in assay [3]; in the assay with BCL2L11 (gene 10018); in assay [4]; in assay [5]) was inactive. Moreover, the result (in assay [6]; in the assay with Caspase-3 (Homo sapiens)) was inactive. For the same compound, in [7], the concentration at half-maximal activity (AC50) is 0.0808 µM (active).

With `CCSC(=O)N1CCCCCC1`, the compound was classed as inactive (in assay [1]; in assay [2]; in assay [3]; in the assay with BCL2L11 (gene 10018); in [4]; in assay [5]). Besides, the compound was called inactive (in [6]; with Caspase-3 (Homo sapiens); in assay [7]; in assay [8]).

With `COC(=O)N(C(=O)N1CO[C@@]2(C(=O)OC)Cc3cc(Cl)ccc3C2=N1)c1ccc(OC(F)(F)F)cc1`, the compound was classed as inactive (in assay [1]; in assay [2]; in [4]; in assay [5]; in assay [6]; with Caspase-3 (Homo sapiens)). Also, in assay [7], the result was inactive. In addition, the AC50 was 40 µM (active) in assay [3], 12.7 µM (active) in the assay with BCL2L11 (gene 10018) and 10.4 µM (active) in assay [8].

Consider `CCCCC(O)(Cn1cncn1)c1ccc(Cl)cc1Cl` (configuration not stated), for which the AC50 in assay [1] was 74.6 µM (active); in [3] it was 68.4 µM (active); in assay [4], 65.6 µM (active); in [5], 59.5 µM (active). For the same compound, the compound was called inactive (in assay [2]; with BCL2L11 (gene 10018); in assay [6]; with Caspase-3 (Homo sapiens); in [7]).

For the compound `CN=C=S`, the outcome (in assay [1]; in [2]; in assay [3]; in the assay with BCL2L11 (gene 10018); in assay [4]; in assay [5]) was inactive. Further, the outcome (in assay [6]; with Caspase-3 (Homo sapiens); in [7]) was inactive.

With `CCOC(=O)C(C)OC(=O)c1cc(Oc2ccc(C(F)(F)F)cc2Cl)ccc1[N+](=O)[O-]` (configuration not stated), the result (in [1]; in assay [2]; in the assay with BCL2L11 (gene 10018); in assay [4]; in assay [5]; in [6]) was inactive. For the same compound, the call (with Caspase-3 (Homo sapiens); in assay [7]) was inactive. Also, the concentration at half-maximal activity (AC50) in [3] was 50 µM (active).

With `COP(=O)(OC)O/C(C)=C/C(=O)N(C)C`, the compound was classed as inactive (in [1]; in [2]; in assay [3]; in the assay with BCL2L11 (gene 10018); in assay [4]; in [5]). In addition, the compound was called inactive (in assay [6]; with Caspase-3 (Homo sapiens); in assay [7]; in assay [8]).

These data come from PubChem BioAssay (EPA / NIEHS).
